Among the data in the supplement of paper PMC4723716 are viability index values, retold here.

The assay deals with Plasmodium falciparum NF54 stage V gametocytes. Kind of assay: viability index relative to DMSO control (fraction); higher = less gametocyte killing. Particulars: 2.5 µM, incubation time: 72 h. The procedure, abridged:
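Compound at 2.5 µM was incubated for 72 hr at 37°C under low oxygen with P. falciparum NF54 stage V gametocytes (0.75% gametocytemia, 1.25% hematocrit, 10 µl, serum-free screening medium) in 1,536-well plates. Staining used 3 µl of 2.5 µM MitoTracker Red CMXRos plus 0.13% saponin for one to two hours, and red particles of 20–70 µm2 were counted in one imaged field per well. Each viability index is that count relative to the plate mean of solvent-only wells.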

Setting [1] is: library set: Broad Institute DOS.
Setting [2] is: library set: Broad Institute Blood Stage.

± gives the uncertainty stated by the source. Over roughly 9,900 compounds, “viability index relative to DMSO control” has its median near 1; the lowest 2% begin near 0.85. The full list was thinned out, with the lowest values kept by preference.

As for `CC(C)(C)[S@@](=O)N1Cc2cc(C(=O)NC3CCC3)nc(-c3cccc(-c4ccccc4F)c3)c2[C@H]1CCO`, under setting [1], the viability index is 1.02 ± 0.012.
With `CC(C)C[C@H]1COCc2cn(nn2)CC[C@@H](Cc2ccc(Cl)cc2)C(=O)N1`, under setting [1], the viability index amounted to 0.955 ± 0.036.
Consider `Cc1noc(C)c1C(=O)N(C)C[C@H]1OCc2ccccc2-c2ccccc2C(=O)N([C@@H](C)CO)C[C@@H]1C`, for which, under setting [1], the viability index amounted to 1.01 ± 0.065.
On the same count and under the same terms, then `O=C(Nc1ccc2c(c1)[C@@H]1C[C@H](CC(=O)N3CCc4ccccc4C3)O[C@@H](CO)[C@@H]1O2)c1ccc2c(c1)OCO2`, with 0.991 ± 0.038.
The same measure, in the same setting: the result for `CN(C)C(=O)[C@@H]1[C@@H](CO)[C@@H]2Cn3c(ccc(C4=CCCC4)c3=O)[C@H]1N2S(=O)(=O)c1cn(C)cn1` reads 0.984 ± 0.045; that for `N#C[C@H]1N[C@H](CO)[C@@H]1c1ccc(C#Cc2ccccc2F)cc1`, 1.07 ± 0.076; that for `CC[C@H]1C/C=C/C[C@@H](C)Oc2ccccc2C(=O)N(C)[C@H](C)C(=O)N1.CC[C@H]1C/C=C\C[C@@H](C)Oc2ccccc2C(=O)N(C)[C@H](C)C(=O)N1`, 1.04 ± 0.086.
`CC(C)C#Cc1ccc([C@H]2[C@H]3CN(C(=O)Cc4ccccc4)CC(=O)N3[C@H]2CO)cc1` yielded a viability index under setting [1] of 1.045 ± 0.0096.
For `Cc1cccc(-c2ccc([C@H]3[C@H]4CN(S(=O)(=O)c5ccccc5F)CCCCN4[C@H]3CO)cc2)c1`, under setting [1], the viability index worked out at 0.973 ± 0.094.
The same measure, in the same setting: then `Cc1ccccc1-c1ccc([C@@H]2[C@H](CO)N3CCCCN(S(=O)(=O)Cc4ccccc4)C[C@@H]23)cc1`, with 0.74 ± 0.039; and `Cc1ccccc1-c1ccc([C@H]2[C@H](CO)N3CCCCN(S(=O)(=O)Cc4ccccc4)C[C@@H]23)cc1`, with 0.924 ± 0.034; and `Cc1cccc(-c2ccc([C@H]3[C@@H](CO)N4CCCCN(S(=O)(=O)c5ccccc5F)C[C@@H]34)cc2)c1`, with 1 ± 0.044.
Still for that read-out and setting: then `Cc1ccccc1-c1ccc([C@H]2[C@@H](CO)N3CCCCN(S(=O)(=O)Cc4ccccc4)C[C@@H]23)cc1`, with 0.991 ± 0.063; and `Cc1cccc(-c2ccc([C@@H]3[C@@H](CO)N4CCCCN(S(=O)(=O)c5ccccc5F)C[C@H]34)cc2)c1`, with 0.537 ± 0.053; and `Cc1noc(C)c1NC(=O)Nc1cccc2c1O[C@H](CN(C)Cc1ccc(C(=O)Nc3ccccc3N)cc1)[C@@H](C)CN([C@H](C)CO)C2=O`, with 0.961 ± 0.023.
Compound `CNC[C@H]1OCCCC[C@@H](C)Oc2ccc(NC(=O)Nc3ccc(OC)cc3)cc2C(=O)N([C@@H](C)CO)C[C@@H]1C` gave a viability index under setting [1] of 0.965 ± 0.12.
Under setting [1], `Cc1cc(C(=O)Nc2ccc3c(c2)C(=O)N(C)[C@H]2CC[C@H](CC(=O)O)O[C@@H]2CO3)no1` returned a viability index of 0.927 ± 0.12.
`C[C@@H]1CN([C@@H](C)CO)C(=O)c2cc(NS(=O)(=O)c3cccs3)ccc2O[C@@H](C)CCCCO[C@H]1CN(C)C(=O)c1ccncc1`: the viability index under setting [1] is 1.07 ± 0.045.
Same read-out and setting: then `COCC#Cc1ccc([C@@H]2[C@@H](CO)N3CCCCN(Cc4cccnc4)C[C@@H]23)cc1`, with 1.06 ± 0.14; and `O=C(Nc1cccc(F)c1)N1CCCCN2[C@@H](CO)[C@H](c3ccc(C#Cc4cccnc4)cc3)[C@@H]2C1`, with 1.05 ± 0.075.
On the same count and under the same terms, then `O=C(Nc1cccc(F)c1)N1CCCCN2[C@H](C1)[C@H](c1ccc(C#Cc3cccnc3)cc1)[C@@H]2CO`, with 0.836 ± 0.036.
The same measure, in the same setting: the result for `COCC#Cc1ccc([C@@H]2[C@H](CO)N3CCCCN(Cc4cccnc4)C[C@@H]23)cc1` reads 1.03 ± 0.068; that for `O=C(Nc1ccc(F)cc1)N1CC(=O)N2[C@H](C1)[C@H](c1ccc(C#Cc3cccnc3)cc1)[C@@H]2CO`, 1.08 ± 0.07; that for `O=C(Nc1cccc(F)c1)N1CCCCN2[C@@H](CO)[C@@H](c3ccc(C#Cc4cccnc4)cc3)[C@@H]2C1`, 0.979 ± 0.089.
With `O=C(Nc1ccc(F)cc1)N1CC(=O)N2[C@@H](CO)[C@H](c3ccc(C#Cc4cccnc4)cc3)[C@@H]2C1`, the viability index under setting [1] is 1.11 ± 0.058.
The same measure, in the same setting: then `O=C(Nc1cccc(F)c1)N1CCCCN2[C@H](CO)[C@@H](c3ccc(C#Cc4cccnc4)cc3)[C@@H]2C1`, with 1.07 ± 0.078; and `O=C(Nc1cccc(F)c1)N1CCCCN2[C@H](CO)[C@H](c3ccc(C#Cc4cccnc4)cc3)[C@@H]2C1`, with 1.05 ± 0.024; and `O=C(Nc1cccc(F)c1)N1CCCCN2[C@H](CO)[C@@H](c3ccc(C#Cc4cccnc4)cc3)[C@H]2C1`, with 0.8437 ± 0.0061.
The same measure, in the same setting: then `O=C(Nc1cccc(F)c1)N1CCCCN2[C@H](CO)[C@H](c3ccc(C#Cc4cccnc4)cc3)[C@H]2C1`, with 0.848 ± 0.034.
In the case of `COc1cccc(CN2CCCCN3[C@H](CO)[C@@H](c4ccc(C#Cc5cccnc5)cc4)[C@@H]3C2)c1`, the viability index under setting [2] was 0.841 ± 0.06.
Under setting [1], `CCCC(=O)Nc1ccc2c(c1)C(=O)N(C)C[C@@H](OC)[C@@H](C)CN(Cc1ccc(F)cc1)[C@@H](C)CO2` yielded a viability index of 0.941 ± 0.11.
Regarding `O=C(C[C@H]1CC[C@@H]2[C@H](COC[C@@H](O)CN2S(=O)(=O)c2ccc(F)cc2)O1)NCCN1CCCCC1`, the viability index under setting [1] amounted to 1.113 ± 0.0099.
Still for that read-out and setting: the result for `COc1ccc(CN(C)C[C@@H]2OCc3cnnn3CCCC(=O)N([C@@H](C)CO)C[C@@H]2C)cc1` reads 1.012 ± 0.0093; that for `CN1C(=O)c2cc(NC(=O)c3ccc(F)c(F)c3)ccc2OC[C@@H]2O[C@H](CC(=O)N3CCCCC3)CC[C@H]21`, 0.986 ± 0.14.
The compound `N#C[C@@H]1[C@@H](c2ccc(C#CC3(O)CCCC3)cc2)[C@@H](CO)N1C(=O)C1CCCCC1` gave a viability index under setting [1] of 1.11 ± 0.019.
`O=C(Nc1ccc(C(F)(F)F)cc1)N[C@@H]1C=C[C@@H](CC(=O)N2CCCCC2)O[C@H]1CO` had a viability index under setting [1] of 1.111 ± 0.008.
Still for that read-out and setting: then `C[C@@H]1CN([C@H](C)CO)C(=O)c2cccc(NC(=O)Nc3ccc(F)cc3)c2O[C@H]1CN(C)S(=O)(=O)c1ccc(Cl)cc1`, with 0.92 ± 0.22; and `CNC(=O)C[C@@H]1CC[C@@H]2[C@@H](COc3ccc(NC(=O)c4ccccc4F)cc3C(=O)N2C)O1`, with 1.13 ± 0.083.
The same measure, in the same setting: then `COc1cccc(S(=O)(=O)N2CC[C@H]3[C@H](CO)Nc4ccc(C#Cc5cccnc5)cc4[C@H]32)c1`, with 1.11 ± 0.082.
`COc1ccc(C#Cc2ccc([C@@H]3[C@@H](CO)N4CCCCN(C(=O)Nc5cccc(F)c5)C[C@H]34)cc2)cc1` yielded a viability index under setting [2] of 0.654 ± 0.049.
Under setting [1], `COc1ccc(NC(=O)N2CCCCN3[C@@H](CO)[C@@H](c4ccc(-c5ccccc5F)cc4)[C@@H]3C2)cc1` yielded a viability index of 0.993 ± 0.011.
Still for that read-out and setting: the result for `O=C(Nc1cccc(F)c1)N1CCCCN2[C@H](C1)[C@@H](c1ccc(C#Cc3cccnc3)cc1)[C@@H]2CO` reads 0.81 ± 0.05.
`O=C(Nc1ccc(F)cc1)N1CC(=O)N2[C@H](CO)[C@H](c3ccc(C#Cc4cccnc4)cc3)[C@@H]2C1` displayed a viability index under setting [1] of 1.028 ± 0.0039.
For the compound `O=C(Nc1ccc(F)cc1)N1CC(=O)N2[C@H](CO)[C@H](c3ccc(C#Cc4cccnc4)cc3)[C@H]2C1`, the viability index under setting [1] was determined as 1.1 ± 0.086.
Under setting [1], `COc1ccc(NC(=O)N2CCCCN3[C@H](C2)[C@@H](c2ccc(-c4ccccc4F)cc2)[C@@H]3CO)cc1` registered a viability index of 0.981 ± 0.042.
On the same count and under the same terms, the result for `COc1ccc(S(=O)(=O)Nc2ccc3c(c2)C(=O)N([C@H](C)CO)C[C@H](C)[C@@H](CN(C)S(=O)(=O)c2ccc(Cl)cc2)OCCCC[C@@H](C)O3)cc1` reads 1.02 ± 0.05; that for `CO[C@@H]1CN(C)C(=O)c2cc(NC(=O)Nc3cc(F)ccc3F)ccc2OC[C@@H](C)NC[C@H]1C`, 1.105 ± 0.0072; that for `C[C@H]1CCCCO[C@H](CN(C)C(=O)Nc2cccc3ccccc23)[C@@H](C)CN([C@@H](C)CO)C(=O)c2cc(NC(=O)CCC(F)(F)F)ccc2O1`, 0.993 ± 0.057.
Under setting [1], `C[C@@H]1CN([C@@H](C)CO)C(=O)c2cccc(NC(=O)c3ccc(-c4nccs4)cc3)c2O[C@@H]1CN(C)C(=O)Nc1ccc(C(F)(F)F)cc1` came in with a viability index of 0.556 ± 0.084.
`COc1ccc(S(=O)(=O)Nc2ccc3c(c2)C(=O)N([C@H](C)CO)C[C@H](C)[C@@H](CN(C)S(=O)(=O)c2ccc(Cl)cc2)OCCCC[C@H](C)O3)cc1` yielded a viability index under setting [1] of 0.886 ± 0.03.
Still for that read-out and setting: the result for `COc1ccc(S(=O)(=O)Nc2ccc3c(c2)C(=O)N([C@@H](C)CO)C[C@@H](C)[C@@H](CN(C)S(=O)(=O)c2ccc(Cl)cc2)OCCCC[C@@H](C)O3)cc1` reads 0.77 ± 0.046; that for `C[C@@H]1CN([C@@H](C)CO)C(=O)c2cccc(NC(=O)C3CCOCC3)c2O[C@@H]1CN(C)C(=O)Nc1cccc2ccccc12`, 0.974 ± 0.06.
Same read-out and setting: then `C[C@H](CO)N1C[C@H](C)[C@H](CN(C)C(=O)Nc2cccc3ccccc23)Oc2ncccc2C1=O`, with 0.826 ± 0.021; and `O=C(C1CCOCC1)N1CC(=O)N2[C@H](CO)[C@H](c3ccc(/C=C/c4ccccc4)cc3)[C@@H]2C1`, with 0.99 ± 0.011; and `COc1ccc(S(=O)(=O)Nc2ccc3c(c2)C(=O)N([C@H](C)CO)C[C@@H](C)[C@H](CN(C)S(=O)(=O)c2ccc(Cl)cc2)OCCCC[C@H](C)O3)cc1`, with 0.823 ± 0.033.
The same measure, in the same setting: then `C[C@@H]1CN([C@@H](C)CO)C(=O)CCCn2nncc2CO[C@H]1CN(C)S(=O)(=O)c1ccc(Oc2ccccc2)nc1`, with 1 ± 0.074; and `CCN(C[C@H]1N[C@H](CO)[C@@H]1c1ccccc1)C(=O)c1ccncc1`, with 1 ± 0.019; and `C[C@@H]1CCn2cc(nn2)COC[C@H](C)NC1=O`, with 1.06 ± 0.018.
Consider `COc1ccc(S(=O)(=O)Nc2ccc3c(c2)C(=O)N([C@@H](C)CO)C[C@H](C)[C@H](CN(C)Cc2ccc(C(F)(F)F)cc2)OCCCC[C@@H](C)O3)cc1`, for which, under setting [1], the viability index is 1.05 ± 0.2.
Compound `COc1ccc(S(=O)(=O)Nc2ccc3c(c2)C(=O)N([C@@H](C)CO)C[C@@H](C)[C@H](CN(C)S(=O)(=O)c2ccc(Cl)cc2)OCCCC[C@H](C)O3)cc1` came in with a viability index under setting [1] of 0.9073 ± 0.0032.
Same read-out and setting: the result for `Cc1noc(C)c1S(=O)(=O)N(C)C[C@@H]1Oc2c(NC(=O)c3ccc(-c4nccs4)cc3)cccc2C(=O)N([C@@H](C)CO)C[C@@H]1C` reads 0.955 ± 0.036; that for `C[C@@H]1CN([C@@H](C)CO)C(=O)c2cccc(NC(=O)C3CCOCC3)c2O[C@H]1CN(C)C(=O)Nc1cccc2ccccc12`, 0.966 ± 0.063; that for `COc1ccc(S(=O)(=O)Nc2ccc3c(c2)C(=O)N([C@H](C)CO)C[C@@H](C)[C@H](CN(C)S(=O)(=O)c2ccc(Cl)cc2)OCCCC[C@@H](C)O3)cc1`, 0.887 ± 0.072.
For `N#C[C@@H]1[C@H](c2ccccc2-c2cccc(F)c2)[C@@H](CO)N1C(=O)c1cccnc1`, the viability index under setting [1] was 1.09 ± 0.063.
